# Source: PubChem BioAssay (National Center for Advancing Translational Sciences (NCATS))
# This is a sample that favours compounds with a hit; in the whole collection about 19% have one here.
# DT40 TDP1 CPT: DT40-hTDP1 cell growth loss with CPT; chicken DT40 Tdp1-/-;hTDP1 cells + 20 nM CPT, ATP luminescence, 48 h; Potency, µM (top dose mostly 46.2 µM), usual class: inhibitors; 12% of 420,000 active; AID 686979; also: nearly all actives have a fitted effect of over 55% in size
#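 Chicken DT40 Tdp1-/- cells stably complemented with human TDP1 were seeded at 400 cells/well in medium containing 20 nM camptothecin, exposed to pin-transferred compounds, and grown at 37 °C for at least 48 hr. Viability was read as ATP luminescence.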
# IL-1B inflam inh: inhibitors of inflammasome signaling (IL-1 beta secretion) | THP-1 LPS/ATP IL-1B secretion, AlphaLISA, 16 h; hits give low values | 4.7% of 360,000 active | activity change, % at 57.5 µM; in the data active = activity change below about -50%; inconclusive = mostly about -30% to -49%
#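 Secreted IL-1B measured by AlphaLISA bead assay after 16 h compound exposure of THP-1 cells; compounds (final up to 57.5 uM) added 1 h before LPS (250 ng/mL) and ATP (1.25 mM) stimulation; lower signal means less secretion.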
# HT1080 IDH1KD tx: HT-1080 IDH1 knockdown cell toxicity (counter line) | 2% of 360,000 active | Potency, µM (titrated, usually from 46.1 µM), usual class: cytotoxic | HT-1080 IDH1 knockdown viability, ATP luminescence, 48 h | AID 686971
#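 CellTiter-Glo luminescence after 48 h compound exposure at 37 degrees C of IDH1-knockdown HT-1080 cells in 5% FBS RPMI. %Activity scaled between DMSO wells and cell-free media wells, with curves fitted and assigned curve classes.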
# TDP1 cell noCPT: qHTS for Inhibitors of human tyrosyl-DNA phosphodiesterase 1 (TDP1): qHTS in cells in absence of CPT | 15% of 420,000 active | Potency, µM (top dose mostly 46.2 µM), most hits filed as inhibitors | DT40 Tdp1-/- hTDP1 cells, no CPT, ATP luminescence, 48 h; also: nearly all actives have a fitted effect of over 55% in size
#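 DT40 Tdp1-/-;hTDP1 cells, no CPT (DMSO vehicle only), 400 cells/well; compounds pin-transferred; ≥48 hr, 37 °C; CellTiter-Glo 30 min RT dark, luminescence read.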
# HT1080-NT tox: kills 2HG-producing HT-1080-NT fibrosarcoma cells. HT-1080-NT fibrosarcoma viability, CellTiter-Glo ATP luminescence, 48 h. 1.6% of 360,000 active. Potency, µM (series often up to 46.1 µM), actives largely listed as cytotoxic;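 also: NT is the 2HG producing partner of a matched IDH1 knockdown line; nearly all actives have a fitted effect of over 55% in size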
#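 Toxicity toward the 2HG-producing NT line was scored as %Activity, normalised to DMSO and no-cell wells, from CellTiter-Glo luminescence after 48 hours' treatment.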
# ELG1 DNA repair: ELG1-dependent DNA repair inhibition; AID 504467; Potency, µM (series often up to 46.1 µM), usual class: inhibitors; 2.3% of 330,000 active; HEK293T ELG1-luciferase reporter, luminescence, 16 h; DNA damage induced by 5-fluorouridine; also: nearly all actives have a fitted effect of over 55% in size
#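 5-Fluorouridine DNA damage + compound/DMSO, 2,000 cells/well, 16 h, 37 °C/5% CO2. ONE-Glo, 30 min RT, luminescence. Readout = decrease in reporter signal.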
# Numbers stand for hits; . = inactive; ? = inconclusive; / = not tested or not shown; ! = not confirmed by another sample; [ ] = dose if it differs, or a comment. Unless noted, calls follow the shape of the dose curve; as a rule, active = well fitted curve in the direction sought with a large enough effect; inconclusive = small, poorly fitted or top-dose-only effect, or another doubt; inactive = no such curve, though single readings can be large; an effect the other way counts as inactive or inconclusive.
SMILES,DT40 TDP1 CPT,IL-1B inflam inh,HT1080 IDH1KD tx,TDP1 cell noCPT,HT1080-NT tox,ELG1 DNA repair
CN(Cc1ccc(OCC(O)CN2CCCCC2)cc1)Cc1ccnc2ccccc12 (stereo unspecified),9.2µM,.,.,4.6µM,.,.
CCC1(C2CCN(C(=O)c3coc4c3C(=O)CCC4)CC2)NC(=O)N(CCc2scnc2C)C1=O (stereo unspecified),.,/,/,.,/,/
COC(=O)c1ccc(C(=O)OC)c(NC(=O)COC(=O)CC2CC3CCC2C3)c1 (stereo unspecified),?,.,.,23µM,.,.
CNc1ncnc2c1ncn2[C@H]1CN(Cc2ccccc2)C[C@@H](CO)O1,?,.,?,.,?,/
COc1ccc(Cn2cc(CN3CCc4onc(-c5ccccc5OC)c4C3=O)nn2)cc1,.,.,.,.,.,/
O=C(Cn1ncc2c3ccccc3n(Cc3ccccc3F)c2c1=O)NCCCN1CCCC1=O,?,-53,.,.,.,.
CCOc1ccc(CN2CCCC(CO)(Cc3ccc(F)cc3)C2)cc1 (stereo unspecified),.,?,?,?,?,.
C#CCNC(=O)C[C@@H]1C[C@@]2(C(=O)OCC)CCC=C2N(CCC2=CCCCC2)C1=O,?,.,.,?,.,/
COc1ccc(C)cc1NC1=C(Cl)C(=O)N(C2CCCCC2)C1=O,?,.,.,12µM,.,?
OC(c1cccnc1)c1nc(-c2ccc3c(c2)OCO3)cs1 (stereo unspecified),?,.,.,?,.,/
NC(=O)c1ccccc1NC(=O)c1ccc(-c2ccc(Br)cc2)o1,.,/,/,?,/,/
Cc1[nH]c2ccccc2c1NC(=O)CN1CCN(c2cccc(C(F)(F)F)c2)CC1,?,.,?,?,18µM,/
Cc1ccc(Cl)cc1-n1ncc2c(NC3CCCCCC3)ncnc21,21µM,/,/,21µM,/,/
COc1ccc2c(c1)C(=O)C(=O)N2CCS(=O)(=O)c1ccccc1,7.3µM,.,.,2.3µM,.,.
Clc1ccc(N=c2ssnc2Cl)nc1,3.26µM,.,.,2.59µM,.,.
COC(=O)c1cc(OC)c(OC)cc1NC(=O)Nc1ccccc1OC,.,.,.,.,.,.
Nc1cc(-c2ccccc2)ccc1O,.,.,/,?,/,8.2µM!
COc1ccccc1-c1nn2c(-c3ccccc3Cl)nnc2s1,/,/,/,/,/,.
CN1CCN(NC(=O)c2cc(-c3cccc(Cl)c3)nc3ccccc23)CC1,12µM,?,?,10µM,16µM,.
COc1ccc(CCNS(=O)(=O)c2ccc(S(=O)(=O)N3CCCC3)cc2)cc1OC,?,.,.[9.24 µM],?,.,.
COc1ccccc1CCN1CCCC(CN(C)Cc2ccc(OCCO)cc2)C1 (stereo unspecified),?,.,.,?,.,.
COc1cccc(-n2cnc3c(sc4nc(N5CCOCC5)c5c(c43)CCCC5)c2=O)c1,?,-54.4,.,18.4µM,.,.
COc1ccc2[nH]c(=O)c(CN(Cc3ccccc3OC)Cc3nnnn3CC3CCCO3)cc2c1 (stereo unspecified),23µM,?,.,?,.,16µM
O=C(NCCc1csc(-c2ccc(Cl)cc2)n1)c1cccs1,?,/,/,16µM,/,/
CCn1c2ccccc2c2cc(NC(=O)COc3ccc(OC)cc3)ccc21,?,.,.,?,?,.
CCOc1ccc(NC(=O)CN(C)C(=O)Cc2ccc3c(c2)OCCO3)cc1OCC,.,.,.,?,.,/
Cc1cc(Cl)c(S(=O)(=O)N2CCCCCC2)cc1OCC(=O)NC1CCCCC1,.,.,.,.,.,9.2µM
